# For some of these results: Potency and affinity values are given separately.
# What was measured:
# Parameters in all cases: scale not given: direction of the effect not stated beside the values
# [1] = molecular target: Protein translocase subunit SecA (Escherichia coli (strain K12)) (UniProt P10408); experiment: Assay to Identify E. coli SecA ATPase Inhibitors; format: functional; conditions: 30 µM
# [2] = molecular target: T1, Ubiquitin-activating enzyme e1, putative (Leishmania donovani (strain BPK282A1)) (UniProt E9BSI1); experiment: Leishmania donovani Ubiquitin Activating Enzyme (LdE1); format: functional; conditions: 30 µM
# T1 sequence (whole entry): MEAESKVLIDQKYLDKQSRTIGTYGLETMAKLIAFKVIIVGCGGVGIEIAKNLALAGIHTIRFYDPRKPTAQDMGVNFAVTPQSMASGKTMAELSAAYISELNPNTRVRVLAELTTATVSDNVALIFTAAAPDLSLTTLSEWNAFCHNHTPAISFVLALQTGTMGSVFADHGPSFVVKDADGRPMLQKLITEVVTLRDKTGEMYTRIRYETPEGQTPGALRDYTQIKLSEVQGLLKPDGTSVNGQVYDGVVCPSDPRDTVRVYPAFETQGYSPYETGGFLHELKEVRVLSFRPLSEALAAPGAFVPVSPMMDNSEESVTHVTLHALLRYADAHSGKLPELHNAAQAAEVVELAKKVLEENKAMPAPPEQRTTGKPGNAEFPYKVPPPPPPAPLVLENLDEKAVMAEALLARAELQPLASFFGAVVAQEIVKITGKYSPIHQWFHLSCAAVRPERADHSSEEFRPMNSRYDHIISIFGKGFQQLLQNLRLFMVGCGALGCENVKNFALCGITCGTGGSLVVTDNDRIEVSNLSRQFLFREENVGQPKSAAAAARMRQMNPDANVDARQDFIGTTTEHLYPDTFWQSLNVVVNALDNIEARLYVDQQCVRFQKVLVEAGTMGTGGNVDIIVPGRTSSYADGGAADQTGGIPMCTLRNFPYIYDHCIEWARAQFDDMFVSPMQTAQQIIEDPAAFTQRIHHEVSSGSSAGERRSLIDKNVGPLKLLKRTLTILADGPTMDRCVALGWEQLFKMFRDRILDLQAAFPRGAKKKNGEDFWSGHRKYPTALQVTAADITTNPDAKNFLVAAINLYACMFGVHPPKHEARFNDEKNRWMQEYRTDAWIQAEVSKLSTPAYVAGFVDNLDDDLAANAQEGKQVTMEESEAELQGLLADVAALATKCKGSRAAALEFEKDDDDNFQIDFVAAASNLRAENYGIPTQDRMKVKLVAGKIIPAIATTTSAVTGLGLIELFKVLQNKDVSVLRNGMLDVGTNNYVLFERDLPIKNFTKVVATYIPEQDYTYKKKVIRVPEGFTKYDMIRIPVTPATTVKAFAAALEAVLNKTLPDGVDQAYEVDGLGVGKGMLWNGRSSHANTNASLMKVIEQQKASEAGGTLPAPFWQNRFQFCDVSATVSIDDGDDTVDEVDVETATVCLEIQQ
# [3] = molecular target: T2, Aspartate--tRNA(Asp/Asn) ligase (Mycobacterium tuberculosis (strain ATCC 25618 / H37Rv)) (UniProt P9WFW3); experiment: Assay for Asp RNA synthetase-1 from Mycobacterium tuberculosis; format: functional; conditions: 30 µM; note: in the data most compounds retested in dose-response had high values
# T2 sequence (whole entry): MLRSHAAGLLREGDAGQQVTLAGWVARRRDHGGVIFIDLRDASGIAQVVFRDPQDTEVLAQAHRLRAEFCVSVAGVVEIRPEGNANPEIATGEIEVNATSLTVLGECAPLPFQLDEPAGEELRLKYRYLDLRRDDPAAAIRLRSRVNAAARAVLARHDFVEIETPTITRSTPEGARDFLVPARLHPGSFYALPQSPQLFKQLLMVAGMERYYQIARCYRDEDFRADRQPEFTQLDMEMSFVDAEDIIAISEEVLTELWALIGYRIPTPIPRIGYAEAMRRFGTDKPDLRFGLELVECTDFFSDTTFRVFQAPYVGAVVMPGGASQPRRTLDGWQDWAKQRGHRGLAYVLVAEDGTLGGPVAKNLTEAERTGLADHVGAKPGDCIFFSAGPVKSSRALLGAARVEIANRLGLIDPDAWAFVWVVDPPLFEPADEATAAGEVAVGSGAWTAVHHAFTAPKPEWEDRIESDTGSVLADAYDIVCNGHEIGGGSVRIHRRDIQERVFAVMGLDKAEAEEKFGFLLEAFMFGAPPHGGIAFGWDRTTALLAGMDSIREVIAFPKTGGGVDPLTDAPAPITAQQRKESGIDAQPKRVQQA
# [4] = molecular target: AMP-activated protein kinase, AMPK (Homo sapiens) (UniProt P54646+O43741+P54619+Q9UGJ0+Q9Y478+Q13131+Q9UGI9); experiment: AMP-dependent Kinase enzyme assay. An in vitro enzyme assay that detects ADP turnover that is directly proportional to AMPK activity. This uses naive AMPK that is activated during the assay with MK-8722; format: functional; conditions: 30 µM
# [5] = molecular target: Sialic acid-binding Ig-like lectin 9 (Homo sapiens) (UniProt Q9Y336); experiment: Hs-Siglec9 ALPHAscreen SOP 20170721; conditions: 10 µM
# [6] = tested on: Trypanosoma cruzi; experiment: Trypanosoma cruzi phosphomannomutase and mannose-1-phosphate guanylyltransferase assay; format: functional; conditions: 10 µM
# [7] = molecular target: T3, Arginase-2, mitochondrial (Homo sapiens) (UniProt P78540); experiment: in vitro enzyme assay to detect the production of urea directly proportional to the activity of Arginase II; format: functional; conditions: 33.3 µM; note: in the data most compounds retested in dose-response had high values
# T3 sequence (whole entry): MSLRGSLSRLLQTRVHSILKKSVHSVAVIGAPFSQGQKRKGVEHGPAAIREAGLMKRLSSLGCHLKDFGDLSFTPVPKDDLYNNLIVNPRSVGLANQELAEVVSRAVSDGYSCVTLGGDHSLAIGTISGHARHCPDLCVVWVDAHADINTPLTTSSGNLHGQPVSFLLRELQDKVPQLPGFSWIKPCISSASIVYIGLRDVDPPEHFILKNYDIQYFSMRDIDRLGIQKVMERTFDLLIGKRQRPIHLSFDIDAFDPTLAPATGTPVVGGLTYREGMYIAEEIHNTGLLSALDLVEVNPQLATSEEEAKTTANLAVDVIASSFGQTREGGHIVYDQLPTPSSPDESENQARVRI
# [8] = molecular target: T4, Proteasome subunit beta (Trypanosoma cruzi) (UniProt O96673); experiment: Trypanosoma cruzi proteasome chymotrypsin-like activity (TcProtChymo) assay.; note: in the data most compounds retested in dose-response had high values; format: functional; conditions: 9.37 µM
# T4 sequence (whole entry): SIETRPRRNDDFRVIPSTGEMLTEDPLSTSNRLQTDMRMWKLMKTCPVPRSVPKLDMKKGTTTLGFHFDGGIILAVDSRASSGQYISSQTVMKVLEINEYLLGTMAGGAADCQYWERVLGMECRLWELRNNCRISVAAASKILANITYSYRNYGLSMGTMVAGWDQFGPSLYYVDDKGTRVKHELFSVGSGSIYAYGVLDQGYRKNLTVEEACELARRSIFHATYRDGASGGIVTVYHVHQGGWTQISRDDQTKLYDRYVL
# [9] = species on record: Homo sapiens; experiment: To identify inhibition of the IFN signalling (Jak-Stat) pathway via expression of an eGFP reporter gene under the control of an IFN-stimulated response element (ISRE) containing MxA promoter.; format: functional; conditions: 30 µM
# [10] = molecular target: Shiga toxin 2 (Escherichia coli O157:H7) (UniProt P09385+P09386); experiment: E. coli 0.157:H7 Shiga Toxin SOP - stx2 screening assay; format: functional; conditions: 30 µM
# [11] = molecular target: T5, Tyrosyl-tRNA synthetase, putative (Trypanosoma cruzi (strain CL Brener)) (UniProt Q4DSP6); experiment: Trypanosoma cruzi tyrosyl tRNA synthetase (TcYRS) _High Tyrosine SOP; format: functional; conditions: 30 µM; note: in the data most compounds retested in dose-response had high values
# T5 sequence (whole entry): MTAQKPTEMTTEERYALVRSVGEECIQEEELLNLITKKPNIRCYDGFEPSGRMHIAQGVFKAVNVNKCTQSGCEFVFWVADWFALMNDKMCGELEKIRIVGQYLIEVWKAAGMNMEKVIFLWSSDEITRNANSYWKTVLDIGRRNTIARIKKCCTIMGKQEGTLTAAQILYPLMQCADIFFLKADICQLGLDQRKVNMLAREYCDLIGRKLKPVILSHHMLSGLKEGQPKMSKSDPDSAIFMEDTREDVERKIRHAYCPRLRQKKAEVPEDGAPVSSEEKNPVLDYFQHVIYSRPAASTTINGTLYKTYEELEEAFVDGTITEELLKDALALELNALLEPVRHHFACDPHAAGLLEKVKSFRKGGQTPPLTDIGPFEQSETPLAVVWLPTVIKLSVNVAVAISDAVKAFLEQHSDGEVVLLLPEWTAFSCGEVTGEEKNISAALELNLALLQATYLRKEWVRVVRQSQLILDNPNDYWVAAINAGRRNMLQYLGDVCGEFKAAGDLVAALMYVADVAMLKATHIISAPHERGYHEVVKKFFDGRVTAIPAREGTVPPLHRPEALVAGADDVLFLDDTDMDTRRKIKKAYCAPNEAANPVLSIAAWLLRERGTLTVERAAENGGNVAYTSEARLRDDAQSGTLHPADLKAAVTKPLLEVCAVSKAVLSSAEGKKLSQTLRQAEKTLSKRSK
# [12] = molecular target: T5, Tyrosyl-tRNA synthetase, putative (Trypanosoma cruzi (strain CL Brener)); experiment: Trypanosoma cruzi tyrosyl tRNA synthetase (TcYRS) SOP; format: functional; conditions: 30 µM
# [13] = molecular target: Chromo domain-containing protein 1 (Saccharomyces cerevisiae (strain ATCC 204508 / S288c) (Baker's yeast)) (UniProt P32657); experiment: ScCHD-1 Enzyme Inhibition Assay; format: functional; conditions: 30 µM; note: in the data most compounds retested in dose-response had high values
# Chromo domain-containing protein 1 (Saccharomyces cerevisiae (strain ATCC 204508 / S288c) (Baker's yeast)), sequence (P32657 whole entry, the tested form may be a part): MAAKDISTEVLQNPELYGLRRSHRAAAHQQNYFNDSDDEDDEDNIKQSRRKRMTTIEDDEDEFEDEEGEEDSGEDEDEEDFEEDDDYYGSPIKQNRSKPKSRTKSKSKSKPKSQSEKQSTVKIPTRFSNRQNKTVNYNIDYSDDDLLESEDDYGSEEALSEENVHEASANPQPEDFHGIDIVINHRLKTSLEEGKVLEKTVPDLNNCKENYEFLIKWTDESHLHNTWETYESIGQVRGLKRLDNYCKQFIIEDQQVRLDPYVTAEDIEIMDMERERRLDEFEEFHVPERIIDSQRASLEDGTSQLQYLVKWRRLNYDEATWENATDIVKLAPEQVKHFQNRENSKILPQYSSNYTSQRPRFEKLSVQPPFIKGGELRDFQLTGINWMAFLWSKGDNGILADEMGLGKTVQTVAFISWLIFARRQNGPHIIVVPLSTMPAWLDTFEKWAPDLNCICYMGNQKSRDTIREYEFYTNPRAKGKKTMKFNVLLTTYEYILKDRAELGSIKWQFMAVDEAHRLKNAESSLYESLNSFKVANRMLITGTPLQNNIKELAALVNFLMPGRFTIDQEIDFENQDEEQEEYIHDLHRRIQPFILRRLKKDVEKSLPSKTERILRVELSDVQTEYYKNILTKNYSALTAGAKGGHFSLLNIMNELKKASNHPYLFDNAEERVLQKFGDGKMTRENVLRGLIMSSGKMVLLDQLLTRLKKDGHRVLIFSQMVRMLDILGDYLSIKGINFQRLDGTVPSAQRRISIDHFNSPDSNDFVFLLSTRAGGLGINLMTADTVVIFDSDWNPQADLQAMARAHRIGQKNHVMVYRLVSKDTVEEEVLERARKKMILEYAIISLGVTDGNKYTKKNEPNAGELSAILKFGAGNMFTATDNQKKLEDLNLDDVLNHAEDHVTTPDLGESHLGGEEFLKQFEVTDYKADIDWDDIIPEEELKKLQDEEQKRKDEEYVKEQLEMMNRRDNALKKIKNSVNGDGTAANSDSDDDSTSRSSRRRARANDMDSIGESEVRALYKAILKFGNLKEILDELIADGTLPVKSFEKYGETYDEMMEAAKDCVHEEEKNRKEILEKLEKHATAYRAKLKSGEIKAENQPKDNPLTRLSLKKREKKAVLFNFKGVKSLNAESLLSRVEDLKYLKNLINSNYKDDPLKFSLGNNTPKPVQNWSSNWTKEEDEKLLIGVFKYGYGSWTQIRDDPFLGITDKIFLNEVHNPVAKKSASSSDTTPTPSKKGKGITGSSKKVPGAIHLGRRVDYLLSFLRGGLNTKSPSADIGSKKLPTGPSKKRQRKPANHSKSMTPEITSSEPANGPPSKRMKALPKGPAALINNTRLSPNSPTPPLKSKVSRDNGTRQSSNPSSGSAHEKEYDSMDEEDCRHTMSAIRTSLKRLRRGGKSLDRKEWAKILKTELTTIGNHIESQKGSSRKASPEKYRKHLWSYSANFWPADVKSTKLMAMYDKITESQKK
# Protein translocase subunit SecA (Escherichia coli (strain K12)), sequence (P10408 whole entry): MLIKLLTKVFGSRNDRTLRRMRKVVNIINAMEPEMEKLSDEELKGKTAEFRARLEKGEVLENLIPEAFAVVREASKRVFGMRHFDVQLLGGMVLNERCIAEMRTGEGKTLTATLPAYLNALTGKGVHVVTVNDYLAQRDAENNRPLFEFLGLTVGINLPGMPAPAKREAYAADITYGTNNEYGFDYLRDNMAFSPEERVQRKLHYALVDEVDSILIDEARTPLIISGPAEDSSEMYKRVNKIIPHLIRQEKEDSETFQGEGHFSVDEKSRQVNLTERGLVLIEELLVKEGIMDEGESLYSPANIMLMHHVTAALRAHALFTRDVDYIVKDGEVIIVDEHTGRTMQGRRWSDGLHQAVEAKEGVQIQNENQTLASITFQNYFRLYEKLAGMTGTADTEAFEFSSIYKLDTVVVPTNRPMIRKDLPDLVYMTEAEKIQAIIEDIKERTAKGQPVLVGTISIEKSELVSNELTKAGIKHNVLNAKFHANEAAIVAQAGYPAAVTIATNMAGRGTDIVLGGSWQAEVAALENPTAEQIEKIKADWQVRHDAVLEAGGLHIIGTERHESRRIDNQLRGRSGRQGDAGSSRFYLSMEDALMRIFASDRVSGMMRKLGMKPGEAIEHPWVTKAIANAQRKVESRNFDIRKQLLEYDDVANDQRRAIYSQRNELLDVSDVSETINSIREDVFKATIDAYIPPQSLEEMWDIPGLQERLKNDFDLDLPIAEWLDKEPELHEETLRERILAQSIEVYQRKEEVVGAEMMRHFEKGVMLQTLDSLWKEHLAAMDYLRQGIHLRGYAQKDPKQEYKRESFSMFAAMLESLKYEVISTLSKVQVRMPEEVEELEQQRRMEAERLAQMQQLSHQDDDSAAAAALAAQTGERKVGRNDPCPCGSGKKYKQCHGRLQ
# Sialic acid-binding Ig-like lectin 9 (Homo sapiens), sequence (Q9Y336 whole entry): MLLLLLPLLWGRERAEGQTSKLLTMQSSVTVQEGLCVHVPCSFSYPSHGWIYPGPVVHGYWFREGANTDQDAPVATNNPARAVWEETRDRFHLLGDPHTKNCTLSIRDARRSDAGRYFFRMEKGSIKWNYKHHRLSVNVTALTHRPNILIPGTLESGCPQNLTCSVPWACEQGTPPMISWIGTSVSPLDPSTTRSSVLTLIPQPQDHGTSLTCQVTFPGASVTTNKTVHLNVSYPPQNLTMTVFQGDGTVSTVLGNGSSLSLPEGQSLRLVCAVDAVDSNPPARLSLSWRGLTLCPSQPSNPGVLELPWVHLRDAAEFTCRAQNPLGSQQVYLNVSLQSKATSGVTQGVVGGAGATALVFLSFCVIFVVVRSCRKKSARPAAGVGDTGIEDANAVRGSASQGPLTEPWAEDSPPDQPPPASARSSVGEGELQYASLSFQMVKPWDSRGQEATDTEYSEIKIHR
Structure (SMILES),Percent Effect [1] [%],Percent Effect [2] [%],Percent Effect [3] [%],Percent Effect [4] [%],Percent Effect [5] [%],Percent Effect [6] [%],Percent Effect [7] [%],Percent Effect [8] [%],Percent Effect [9] [%],Percent Effect [10] [%],Percent Effect [11] [%],Percent Effect [12] [%],Percent Effect [13] [%]
NCC1(c2cccc(Br)c2)CCOCC1,-5.22,2.7,5.62,-4.06,-6.14,-2.93,-22.5,8.2,2.44,-23.5,8.91,-6.1,-2.29
Cc1noc(C)c1CN1CC[C@H]2C[C@@H](c3nccs3)O[C@@H]2C1,-4.73,5.41,3.41,3.53,1.06,0.88,0.319,18.1,4.79,11.3,1.08,7.69,-0.345
O=C(NCc1ccccn1)[C@]12COC[C@H]1CN(C1CCC1)C2,-2.39,18.7,-4.34,0.454,0.409,3.86,85.8,10.9,-5.18,-15.4,3.12,10,-7.8
CC(C)CN1C[C@H]2C[C@H](C(=O)Nc3cccnc3)[C@@H](C1)O2,-0.904,0,-0.0153,7.32,-2.44,-7.33,2.87,15.9,-8.69,-15.6,1.08,15.4,2.38
c1cc(CN2CCO[C@H]3[C@H](OCC4CCCC4)CC[C@@H]32)ccn1,-2.78,5.41,5.76,0.694,-1.13,-3.81,1.59,19,24.5,1.34,-2.16,7.69,2.01
Cc1ncccc1OCC(=O)N1CCN[C@H]2CS(=O)(=O)C[C@H]21,-6.4,10.8,7.97,-4.66,0.713,0.489,4.71,14.2,-4.73,11.7,9.68,18.5,-1.55
CC(C)(C)n1cc(C2=CCN(CCc3ccccc3)CC2)cn1,0.726,1.39,-2.65,-7.35,-1.87,5.93,24.3,14.7,11.7,-75.6,6.32,12.8,-5.1
c1cncc(COC[C@H]2CC[C@H]3[C@H](CCN3Cc3cccs3)O2)c1,-1.85,13.3,6.9,3.86,2.88,-0.197,3.5,22.8,3.65,-13.6,7.45,14.1,-5.4
O=C(c1cscn1)N1CCN2C[C@H](OCc3cccnc3)C[C@H]2C1,4.53,16,2.54,2.68,-10.9,-9.05,6.76,12.1,0.411,-22.2,5.32,3.85,1.28
O=C(C1CC1)N1CCC2(CC1)OCCO2,-2.52,7.89,0.21,-0.0617,-9.69,-4.38,2.37,14.1,14.1,-6.13,0,10.4,-6.58
CCN1C[C@H]2[C@@H](C1)N(S(=O)(=O)c1cccnc1)CC[C@H]2OC,-0.0411,5.33,1.49,5.24,-6.52,-5.91,-2.56,4.49,14.5,-25,-3.19,-3.85,-1.11
O=C1CC2(CCN(CC3CC3)C2)CN1c1cccnc1 (configuration not stated),-0.0321,8.11,1.57,-3.31,8.46,-5.18,7.2,11.4,-22.5,-25.7,10.8,11.1,-7.21
COc1cc(CNC(C)Cn2cccn2)cc(OC)c1OC (configuration not stated),0.206,18.2,-3.28,0.589,-6.87,-7.3,4.98,2.87,29.8,-15.9,7.77,14.6,-9.78
Cc1nc(CN2C[C@@H]3OCCN(c4ncc(F)cn4)[C@@H]3C2)cs1,0.0245,5.33,-1.08,7.05,2.47,-1.74,-58.6,11.3,-21.1,2.24,4.17,15,-7
NCC1(c2cccc(C(F)(F)F)c2)CCOCC1,-1.6,5.41,0.69,-16.1,-3.19,-0.781,25,15.6,7.66,-1.62,7.92,18.3,107
O=C(NC[C@]12COC[C@H]1CN(Cc1ccncc1)C2)c1ccco1,-2.11,13.3,-0.368,7.09,2.99,-2.17,4.43,12.8,7.74,-4.6,10.6,21.8,-2.5
O=C(NC[C@]12COC[C@H]1CN(Cc1cccnc1)C2)c1ccno1,0.292,13.3,0.956,8.36,-8.01,-4.13,-0.233,2.73,-4.47,-10.4,9.57,19.2,-7.79
Cn1c(=O)n(C)c2cc(C3SCC(=O)Nc4ccsc43)ccc21 (configuration not stated),-5.92,6.67,-5.4,-13.6,-2.48,7.27,-11.8,12.9,37.1,-33.2,4.23,12.8,-7.83
O=C1[C@H]2CN(Cc3cccs3)C[C@H]2CN1c1cncnc1,-5.75,2.6,-7.76,1.57,4.28,-3.25,-8.28,9.65,7.38,-49.4,2.15,1.24,1.9

# Reference: ChEMBL document CHEMBL3988442, “University of Dundee, Small-Polar-MMV Screening Library” (2021)
